Test results reported in PubChem BioAssay AID1875 (Broad Institute, 2009).
Screen size: about 300,000 compounds; about 65 (0.02%) were called active.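 How the source made its calls: active means lowest replicate activity score at least 50, where 100 means six control SD above control mean; inconclusive means lowest score under 50 but half or more replicates reach 50; inactive means the rest.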 The sample as a whole holds a higher share of actives than the screen did.

Assay: polyadenylation inhibitors in yeast reporter cells, primary screen, luminescence, S. cerevisiae (AID 1875);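 further: yeast exposed to compound for 9 h at 30 °C; higher score means more reporter readthrough which indicates perturbed polyadenylation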
Conditions: S. cerevisiae SKY197-pL101 polyadenylation reporter, beta-gal luminescence; at 12 µM; hits give high values; efflux-impaired pdr1/pdr3 knockout yeast; score 100 = 6 SD above DMSO

Structure (SMILES)	activity score
Brc1ccccc1/C=N/Nc1nc2ccccc2o1	-16.6% (inactive)
COc1ccc2oc(=N)c(C(=O)Nc3ccc(Br)cc3)cc2c1	0.299% (inactive)
O=C1N(Cc2ccc3c(c2)OCO3)c2ccccc2C1(O)c1c[nH]c2ccccc12 (stereo unspecified)	-1.62% (inactive)
COc1cccc2cc(C(C)N(CCCN3CCOCC3)C(=O)Nc3ccc(Cl)cc3)oc12 (stereo unspecified)	-8.58% (inactive)
COc1ccc2c(c1)N(C)/C(=C1/SC(=S)N(NC(C)=O)C1=O)S2	-0.22% (inactive)
COc1ccc(C(=O)N(Cc2ccccc2)c2ccc(C)cc2)cc1S(=O)(=O)N1CCOCC1	-2.8% (inactive)
COc1cc(OC)c(-n2cc(-c3ccc(Cl)cc3)[nH]c2=O)cc1Cl	-4.07% (inactive)
CN(C)Cc1ccccc1C1(O)c2ccccc2CSc2ccccc21 (stereo unspecified)	-2.69% (inactive)
CN(C(=O)C1CCN(c2ncnc3c2nc2n3CCCCC2)CC1)C1CCCCC1	5.63% (inactive)
COc1cccc(NC(=O)Cn2c3ccc(F)cc3c3nc4n(c(=O)c32)CCS4)c1	-13.2% (inactive)
CN1CCN(C(=O)C(=O)c2cn(CC(=O)N3CCCC3)c3ccccc23)CC1	17% (inactive)
O=C(NCCS(=O)(=O)N1CCN(c2ccccc2F)CC1)c1ccc(Br)o1	1.43% (inactive)
Cc1ccc(NC(=O)CSCC(=O)Nc2sccc2C#N)cc1	11.2% (inactive)
Cc1ccn2c(=O)nc(SCC(=O)NCc3ccc4c(c3)OCO4)nc2c1	17.3% (inactive)
O=C(Cc1ccccc1)Nc1c(Cl)ccc2nsnc12	16.1% (inactive)
O=c1[nH]cnc(O)c1C(c1ccc(F)cc1)c1c(O)nc[nH]c1=O	-1.62% (inactive)
Cc1cccn2c(CN(C)C3CCCc4ccccc43)c(C(=O)N3CCOCC3)nc12 (stereo unspecified)	10.7% (inactive)
CCOc1ccc2sc(NS(=O)(=O)c3ccc(N)cc3)nc2c1	-8.96% (inactive)
Cc1ccc(OCC(=O)NCCCNC(=O)c2cccnc2)cc1C	0.135% (inactive)

Structure (SMILES)	activity score
Cc1ccc(C)c(N2CCN(C(=O)CCCCCn3c(=S)[nH]c4ccc(N5CCOCC5)cc4c3=O)CC2)c1	13.3% (inactive)
COc1ccc(-c2nn(-c3ccccc3)cc2CN2CCCO2)c(F)c1	0.939% (inactive)
CCCCn1c(N)c(N(CCOC)C(=O)CSCC(=O)Nc2cccc(C)c2)c(=O)[nH]c1=O	10.8% (inactive)
O=C(NCc1ccccc1Cl)NC(=O)c1csc([N+](=O)[O-])c1	8.38% (inactive)
COc1ccc(/C=N/Nc2nc(-c3ccc(C)cc3)c(C#N)c(=O)[nH]2)cc1	-16.1% (inactive)
O=C1OCC2=C1C(c1ccccc1)CC(=O)N2c1cccc(F)c1 (stereo unspecified)	19.6% (inactive)
CSc1ncc(C(=O)Nc2ccc(C)cc2C)c(C)n1	2.7% (inactive)
Cc1ccc(S(=O)(=O)C2C(=O)NC3(C)CC2c2ccccc2O3)cc1 (stereo unspecified)	1.24% (inactive)
COc1ccc(N2CCN(CCNC(=O)Nc3cc(Cl)ccc3Cl)CC2)cc1	-1.83% (inactive)
CCCOc1ccc(-c2c(C(=O)N/N=C/c3ccco3)nnn2-c2nonc2N)cc1	-8.58% (inactive)
CC(=O)NC(Cc1ccc(F)c(F)c1)C(=O)NC1CCN(c2nnnn2-c2ccccc2)CC1 (stereo unspecified)	-5.96% (inactive)
O=C(c1[nH]ncc1-c1ccc(Cl)cc1)C1CO1 (stereo unspecified)	19.5% (inactive)
Cc1ccc(NC(=O)CN2CCc3ccccc3C2)cc1C	-2.27% (inactive)
CCn1c(CC(=O)Nc2ccccc2C)nnc1SCC(=O)NC1=NCCS1	-11.9% (inactive)
N/C(=N\S(=O)(=O)c1cc(C(F)(F)F)cc(C(F)(F)F)c1)c1cccs1	23.1% (inactive)
COc1ccc(C2Nc3ccccc3C(=O)N2c2ccc(Cl)cc2)cc1Cn1cc([N+](=O)[O-])cn1 (stereo unspecified)	-9.63% (inactive)
Cc1ccc(NC(=O)c2cc3ccccc3o2)cc1	-13.9% (inactive)
COc1cc(NC(=O)c2ccc(CNc3c(N4CCCC4)c(=O)c3=O)cc2)cc(OC)c1OC	19.5% (inactive)
COc1ccc(CCN(C)C(=O)C23CC4CC(CC(Cl)(C4)C2)C3)cc1OC	5.22% (inactive)

Structure (SMILES)	activity score
Cc1ccc(N(Cc2cc(=O)[nH]c3ccccc23)C(=O)CCl)cc1	29.9% (inactive)
CC(C)Cc1nn2c(=O)cc(O)nc2s1	4.85% (inactive)
O=C(NCc1ccccc1)C(c1cccnc1)N(C(=O)c1csnn1)c1ccc(F)cc1 (stereo unspecified)	5.05% (inactive)
Cc1c(NS(=O)(=O)c2ccc(NC3CCCC3)c([N+](=O)[O-])c2)c(=O)n(-c2ccccc2)n1C	0.246% (inactive)
Cn1cc(S(=O)(=O)NC(c2ccccc2)c2ccccc2)c(=O)n(C)c1=O	-1.67% (inactive)
COC(=O)c1ccccc1NC(=O)C1CCN(C(=O)N2CCOc3ccccc32)CC1	8.38% (inactive)
CC(=O)Nc1ccc(NC(=O)CS(=O)(=O)c2cn(CC(=O)N3CCCCC3)c3ccccc23)cc1	4.41% (inactive)
COc1cc(C(=O)NCCOC(=O)c2cccc(N(C)C)c2)cc(OC)c1OC	1.84% (inactive)
COc1cccc(-n2c(=S)sc3c(=O)n(-c4ccccc4C)c(SCC(=O)O)nc32)c1	27.3% (inactive)
CCN(CC)CC(=O)Nc1nn(-c2ccccc2)nc1C(N)=O	3.8% (inactive)
CC(OC(=O)CNC(=O)c1ccco1)C(=O)Nc1ccc(Cl)cn1 (stereo unspecified)	-11.7% (inactive)
COc1cc(/C=C2/SC(=S)N(Cc3ccccc3)C2=O)cc(OC)c1O	425% (active)
CN(C)Cc1c(O)ccc2c(=O)c(-c3ccccc3Cl)coc12	8.63% (inactive)
CCOc1ccccc1OCCCNCc1ccccc1	14.2% (inactive)
CC(C)(C)N(Cc1ccccc1)C(=O)COC(=O)CCc1c[nH]c2ccccc12	9.29% (inactive)
Cc1cc(C)nc(NS(=O)(=O)c2ccc(N/C=C\C(=O)c3cccs3)cc2)n1	-11% (inactive)
COc1ccc(N2CCN(CCNC(=O)c3nnc(Cc4c(F)cccc4Cl)o3)CC2)cc1	-12.7% (inactive)
C=CCN1C(=O)C2(OCCCO2)c2cccc(Cl)c21	-10.9% (inactive)
